# Laboratory results as given in the supplement of paper PMC10811239.
# Structures can show the parent of a compound that is named as a salt.
# How the values were obtained:
# Assay in all cases: bioluminescence (viable cell) signal fold change after vs before treatment, normalised to DMSO (ratio); higher = more tumour cell growth / less inhibition
# Conditions in all cases: 10 µM; treatment time 6 days
# [1] = test system: LEGO organoid PT (PTEN-/-; TP53-/-)
# Description: (§1)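 Luc2-labelled iPSC-derived glioblastoma-like organoids (LEGOs, genotypes PT = PTEN-/-;TP53-/-, PTCC = plus CDKN2A/B-/-, PTN = plus NF1-/-) were treated with 10 uM drug for 6 days (applied every other day) at 37 C. Bioluminescence imaging was done before treatment and 2 days after the last dose. BLI signals were normalised to the DMSO control on the same day and then to the pre-treatment signal (N=3).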
# [2] = test system: LEGO organoid PTCC (PTEN-/-; TP53-/-; CDKN2A-/-; CDKN2B-/-)
# Description: as §1
# [3] = test system: LEGO organoid PTN (PTEN-/-; TP53-/-; NF1-/-)
# Description: as §1
SMILES,bioluminescence [1],bioluminescence [2],bioluminescence [3]
NC[C@H]1CC[C@H](C(=O)O)CC1 [Amstat],1.51,0.622,0.778
N#Cc1ccc2[nH]cc(CCCCN3CCN(c4ccc5oc(C(N)=O)cc5c4)CC3)c2c1 [Vilazodone],0.812,1.83,0.898
CCc1nn(CCCN2CCN(c3cccc(Cl)c3)CC2)c(=O)n1CCOc1ccccc1.Cl [Nefazodone hydrochloride],1.4,1.12,0.52
C[C@]12C=CC(=O)C=C1CC[C@@H]1[C@@H]2[C@@H](O)C[C@@]2(C)[C@H]1CC[C@]2(O)C(=O)CO [Prednisolone],0.904,1.29,1.71
C[C@H]1[C@H](NC(=O)/C(=N\OC(C)(C)C(=O)O)c2csc(N)n2)C(=O)N1S(=O)(=O)O [Aztreonam],1.04,0.795,1.4
N[C@H](C(=O)O)[C@H](O)c1ccc(O)c(O)c1 [Droxidopa],1.08,2.59,3.13
CN(C)CCC=C1c2ccccc2COc2ccccc21.Cl [Doxepin hydrochloride],1.71,1.05,0.742
CC1=C(CC(=O)O)c2cc(F)ccc2/C1=C\c1ccc(S(C)=O)cc1 (stereo unspecified) [Sulindac],2.8,1.38,1.47
Cc1nc2n(c(=O)c1CCN1CCC(c3noc4cc(F)ccc34)CC1)CCCC2O (stereo unspecified) [Paliperidone],1.4,0.722,0.593
N=C(N)NCCCC[C@@H]1NC(=O)CCSSC[C@@H](C(N)=O)NC(=O)[C@@H]2CCCN2C(=O)[C@H](Cc2c[nH]c3ccccc23)NC(=O)[C@H](CC(=O)O)NC(=O)CNC1=O [Eptifibatide],1.89,0.768,0.917
Cl.NC12CC3CC(CC(C3)C1)C2 [Amantadine hydrochloride],0.852,1.07,3.32
N[C@@H](CC(=O)O)C(=O)O [L-Aspartic acid],0.844,1.1,0.451
O=C1Nc2ccc(Cl)cc2[C@@](C#CC2CC2)(C(F)(F)F)O1 [Efavirenz],0.965,1.96,0.908
O=C(CCCN1CCC(O)(c2ccc(Cl)cc2)CC1)c1ccc(F)cc1 [Haloperidol],0.925,0.956,0.771
CCn1c(=O)c2c(nc(/C=C/c3ccc(OC)c(OC)c3)n2C)n(CC)c1=O [Istradefylline],0.737,3.38,6.31
NC(=O)N[C@@H](CCC(=O)O)C(=O)O [Carglumic Acid],1.27,0.631,1.55
COc1cc2c(cc1OC)C(=O)C(CC1CCN(Cc3ccccc3)CC1)C2.Cl (stereo unspecified) [Donepezil HCl],0.543,0.812,0.746
C[C@]12CCC3=C4CCC(=O)C=C4CC[C@H]3[C@@H]1CC[C@@]2(O)CC#N [Dienogest],0.653,3.61,0.658
Cl.O=c1n(CCCN2CCN(c3cccc(Cl)c3)CC2)nc2ccccn12 [Trazodone hydrochloride],1.97,2.62,0.985
CC1=C(/C=C/C(C)=C/C=C/C(C)=C/C(=O)O)C(C)(C)CCC1 [Tretinoin],0.834,0.531,1.41

SMILES,bioluminescence [1],bioluminescence [2],bioluminescence [3]
Cl.Cl.OCCOCCN1CCN(C(c2ccccc2)c2ccc(Cl)cc2)CC1 (stereo unspecified) [Hydroxyzine dihydrochloride],1.29,0.859,2.31
CCC1=C[C@@H]2CN(C1)Cc1c([nH]c3ccccc13)[C@@](C(=O)OC)(c1cc3c(cc1OC)N(C)[C@H]1[C@@](O)(C(=O)OC)[C@H](OC(C)=O)[C@]4(CC)C=CCN5CC[C@]31[C@@H]54)C2.O=C(O)[C@H](O)[C@@H](O)C(=O)O.O=C(O)[C@H](O)[C@@H](O)C(=O)O [Vinorelbine Tartrate],1.03,1.06,0.805
C[C@@H]1C[C@H]2[C@@H]3CCC4=CC(=O)C=C[C@]4(C)[C@@]3(F)[C@@H](O)C[C@]2(C)[C@@]1(O)C(=O)CO [Dexamethasone],0.763,1.28,1.71
O=C1CCC(N2C(=O)c3ccccc3C2=O)C(=O)N1 (stereo unspecified) [Thalidomide],3.97,0.79,1.38
Cc1[nH]c(=O)c(C#N)cc1-c1ccncc1 [Milrinone],1.11,1.63,1.34
CC(C)Nc1cccnc1N1CCN(C(=O)c2cc3cc(NS(C)(=O)=O)ccc3[nH]2)CC1.CS(=O)(=O)O [Delavirdine mesylate],0.826,0.912,1.76
Cl.O=C1c2cccc3c2[C@H](CCC3)CN1[C@@H]1CN2CCC1CC2 [Palonosetron hydrochloride],1.19,0.952,1.4
CO/N=C(\C(=O)N[C@@H]1C(=O)N2C(C(=O)[O-])=C(COC(C)=O)CS[C@H]12)c1csc(N)n1.[Na+] [Cefotaxime sodium],0.745,1.45,0.707
C[C@@H](Oc1cc(-c2cnn(C3CCNCC3)c2)cnc1N)c1c(Cl)ccc(F)c1Cl [Crizotinib],0.492,0.43,0.303
Cc1ccnc2c1NC(=O)c1cccnc1N2C1CC1 [Nevirapine],2.15,0.901,1.73
C[C@]12CC[C@@H]3c4ccc(O)cc4CC[C@H]3[C@@H]1CC[C@@H]2O [Estradiol],0.389,0.435,1.18
CS(=O)(=O)c1ccc(C(=O)Nc2ccc(Cl)c(-c3ccccn3)c2)c(Cl)c1 [Vismodegib],0.63,2.45,0.888
CCCC(CCC)C(=O)[O-].[Na+] [Valproic acid sodium salt],1.11,1.23,2.43
COC(=O)/C=C/C(=O)OC [Dimethyl fumarate],0.759,0.94,1.44
Nc1ccn([C@@H]2CS[C@H](CO)O2)c(=O)n1 [Lamivudine],0.906,0.674,1.2
CCc1cc2c(cc1N1CCC(N3CCOCC3)CC1)C(C)(C)c1[nH]c3cc(C#N)ccc3c1C2=O.Cl [Alectinib hydrochloride],0.656,0.838,1.36
CN(C)CCC[C@@]1(c2ccc(F)cc2)OCc2cc(C#N)ccc21.O=C(O)C(=O)O [Escitalopram Oxalate],1.52,0.773,0.956
CC(C)(Sc1cc(C(C)(C)C)c(O)c(C(C)(C)C)c1)Sc1cc(C(C)(C)C)c(O)c(C(C)(C)C)c1 [Probucol],0.49,0.73,0.748
CCC(CC)O[C@@H]1C=C(C(=O)O)C[C@H](N)[C@H]1NC(C)=O [Oseltamivir acid],0.803,0.404,1.58
CCCCCCCCc1ccc(CCC(N)(CO)CO)cc1.Cl [Fingolimod hydrochloride],1.07,1.07,0.473

SMILES,bioluminescence [1],bioluminescence [2],bioluminescence [3]
Nc1ccn([C@@H]2O[C@H](CO)[C@@H](O)[C@@H]2O)c(=O)n1 [Cytarabine],1.82,1.15,0.51
CCCN(CCC)CCc1cccc2c1CC(=O)N2.Cl [Ropinirole hydrochloride],1.27,1.02,0.313
Nc1nc2c(ncn2COCCO)c(=O)[nH]1 [Aciclovir],2.34,2.16,4.45
Nc1nc(=O)c2c(CCc3ccc(C(=O)N[C@@H](CCC(=O)[O-])C(=O)[O-])cc3)c[nH]c2[nH]1.Nc1nc(=O)c2c(CCc3ccc(C(=O)N[C@@H](CCC(=O)[O-])C(=O)[O-])cc3)c[nH]c2[nH]1.O.O.O.O.O.[Na+].[Na+].[Na+].[Na+] [Pemetrexed Disodium Hydrate],1.33,0.95,1.05
CN(C)CCc1c[nH]c2ccc(Cn3cncn3)cc12.O=C(O)c1ccccc1 [Rizatriptan benzoate],0.898,1.84,0.666
CCC(C)(C)C(=O)O[C@H]1C[C@@H](C)C=C2C=C[C@H](C)[C@H](CC[C@@H]3C[C@@H](O)CC(=O)O3)[C@H]21 [Simvastatin],1.45,1.71,0.364
Cc1cc(NS(=O)(=O)c2ccc(N)cc2)no1 [Sulfamethoxazole],3.73,1.56,1.8
CN1C(=O)OC(C)(C)C1=O [Trimethadione],0.57,1.38,0.909
CN1CC(=O)N2[C@H](c3ccc4c(c3)OCO4)c3[nH]c4ccccc4c3C[C@@H]2C1=O [Tadalafil],1.59,1.47,0.562
CC1(C)S[C@@H]2[C@H](NC(=O)[C@H](N)c3ccc(O)cc3)C(=O)N2[C@H]1C(=O)O.O.O.O [Amoxicillin trihydrate],1.03,2.36,0.841
N[C@@H](Cc1ccc(O)c(O)c1)C(=O)O [Levodopa],0.963,1.76,1.33
Cc1cc(C)cc(OCC2CNC(=O)O2)c1 (stereo unspecified) [Metaxalone],1.24,1.35,1.62
C[C@H](Cn1cnc2c(N)ncnc21)OCP(=O)(O)O [Tenofovir],0.702,3.69,1.12
N[C@H]1CONC1=O [L-Cycloserine],0.758,1.26,0.884
Cc1nc(Nc2ncc(C(=O)Nc3c(C)cccc3Cl)s2)cc(N2CCN(CCO)CC2)n1 [Dasatinib],0.748,0.977,2
Cc1oncc1C(=O)Nc1ccc(C(F)(F)F)cc1 [Leflunomide],2.01,1.3,3.5
NNC(=O)c1ccncc1 [Isoniazid],,0.847,1.06
CCc1cc2c(cc1N1CCC(N3CCOCC3)CC1)C(C)(C)c1[nH]c3cc(C#N)ccc3c1C2=O [Alectinib],1.13,2.57,0.961
CCN(CC)CCNC(=O)c1cc(Cl)c(N)cc1OC [5-Chloro-2-methoxyprocainamide],1.1,0.329,1.62
